# Results as given in ChEMBL document CHEMBL1961873, “Compounds: GSK PKIS; Assays: Nanosyn kinase panel” (2012).
# Columns and labels:
# [1] = target: Serine/threonine-protein kinase pim-2 (Homo sapiens) (UniProt Q9P1W9); conditions: at 1 µM;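 further: each value is a mean of the inhibition measurements against the kinase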
# [2] = target: Serine/threonine-protein kinase pim-3 (Homo sapiens) (UniProt Q86V86); conditions: at 0.1 µM
# [3] = target: Serine/threonine-protein kinase pim-3 (Homo sapiens) (UniProt Q86V86); conditions: at 1 µM
# [4] = target: T1, MAP kinase-activated protein kinase 5 (Homo sapiens) (UniProt Q8IW41); conditions: at 0.1 µM
# T1 sequence (whole entry): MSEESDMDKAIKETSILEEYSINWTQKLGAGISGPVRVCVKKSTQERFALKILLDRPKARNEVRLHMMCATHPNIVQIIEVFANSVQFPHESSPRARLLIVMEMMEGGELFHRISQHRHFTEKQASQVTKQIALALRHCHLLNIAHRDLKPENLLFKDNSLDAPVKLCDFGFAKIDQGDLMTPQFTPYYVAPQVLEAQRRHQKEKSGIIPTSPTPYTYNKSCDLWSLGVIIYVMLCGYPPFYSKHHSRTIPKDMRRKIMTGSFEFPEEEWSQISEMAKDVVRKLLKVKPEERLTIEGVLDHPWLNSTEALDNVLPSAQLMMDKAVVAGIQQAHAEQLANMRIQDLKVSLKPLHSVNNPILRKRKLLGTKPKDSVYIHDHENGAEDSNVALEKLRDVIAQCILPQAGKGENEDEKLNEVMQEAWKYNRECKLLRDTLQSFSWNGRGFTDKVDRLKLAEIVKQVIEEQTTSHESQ
# [5] = target: T1, MAP kinase-activated protein kinase 5 (Homo sapiens); conditions: at 1 µM
# [6] = target: Serine/threonine-protein kinase SIK1 (Homo sapiens) (UniProt P57059); conditions: at 0.1 µM
# Chain of Serine/threonine-protein kinase SIK1 (Homo sapiens) (P57059 whole entry): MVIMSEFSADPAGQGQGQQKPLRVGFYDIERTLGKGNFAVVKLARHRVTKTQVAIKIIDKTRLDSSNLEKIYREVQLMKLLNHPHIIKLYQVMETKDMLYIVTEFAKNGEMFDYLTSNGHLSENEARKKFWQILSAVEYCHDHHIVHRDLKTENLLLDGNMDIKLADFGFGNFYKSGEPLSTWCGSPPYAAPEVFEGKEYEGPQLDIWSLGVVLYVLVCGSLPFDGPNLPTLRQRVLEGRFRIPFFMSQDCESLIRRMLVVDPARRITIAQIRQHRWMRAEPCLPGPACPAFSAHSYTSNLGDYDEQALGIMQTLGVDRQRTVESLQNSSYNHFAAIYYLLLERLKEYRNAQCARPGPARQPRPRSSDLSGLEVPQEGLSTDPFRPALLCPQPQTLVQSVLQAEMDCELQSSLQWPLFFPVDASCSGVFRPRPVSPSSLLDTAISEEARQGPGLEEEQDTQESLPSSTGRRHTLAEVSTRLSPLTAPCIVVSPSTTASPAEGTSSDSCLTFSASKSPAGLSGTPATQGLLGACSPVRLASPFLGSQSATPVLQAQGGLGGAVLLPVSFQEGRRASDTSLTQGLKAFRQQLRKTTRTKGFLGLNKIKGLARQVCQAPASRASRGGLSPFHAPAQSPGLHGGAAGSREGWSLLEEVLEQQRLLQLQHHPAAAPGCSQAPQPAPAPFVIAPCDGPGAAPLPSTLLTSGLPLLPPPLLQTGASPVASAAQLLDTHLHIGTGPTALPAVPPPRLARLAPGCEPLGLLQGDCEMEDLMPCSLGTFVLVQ
# [7] = target: Serine/threonine-protein kinase SIK1 (Homo sapiens) (UniProt P57059); conditions: at 1 µM
# [8] = target: Serine/threonine-protein kinase SIK2 (Homo sapiens) (UniProt Q9H0K1); conditions: at 0.1 µM
# Chain of Serine/threonine-protein kinase SIK2 (Homo sapiens) (Q9H0K1 whole entry, looked up): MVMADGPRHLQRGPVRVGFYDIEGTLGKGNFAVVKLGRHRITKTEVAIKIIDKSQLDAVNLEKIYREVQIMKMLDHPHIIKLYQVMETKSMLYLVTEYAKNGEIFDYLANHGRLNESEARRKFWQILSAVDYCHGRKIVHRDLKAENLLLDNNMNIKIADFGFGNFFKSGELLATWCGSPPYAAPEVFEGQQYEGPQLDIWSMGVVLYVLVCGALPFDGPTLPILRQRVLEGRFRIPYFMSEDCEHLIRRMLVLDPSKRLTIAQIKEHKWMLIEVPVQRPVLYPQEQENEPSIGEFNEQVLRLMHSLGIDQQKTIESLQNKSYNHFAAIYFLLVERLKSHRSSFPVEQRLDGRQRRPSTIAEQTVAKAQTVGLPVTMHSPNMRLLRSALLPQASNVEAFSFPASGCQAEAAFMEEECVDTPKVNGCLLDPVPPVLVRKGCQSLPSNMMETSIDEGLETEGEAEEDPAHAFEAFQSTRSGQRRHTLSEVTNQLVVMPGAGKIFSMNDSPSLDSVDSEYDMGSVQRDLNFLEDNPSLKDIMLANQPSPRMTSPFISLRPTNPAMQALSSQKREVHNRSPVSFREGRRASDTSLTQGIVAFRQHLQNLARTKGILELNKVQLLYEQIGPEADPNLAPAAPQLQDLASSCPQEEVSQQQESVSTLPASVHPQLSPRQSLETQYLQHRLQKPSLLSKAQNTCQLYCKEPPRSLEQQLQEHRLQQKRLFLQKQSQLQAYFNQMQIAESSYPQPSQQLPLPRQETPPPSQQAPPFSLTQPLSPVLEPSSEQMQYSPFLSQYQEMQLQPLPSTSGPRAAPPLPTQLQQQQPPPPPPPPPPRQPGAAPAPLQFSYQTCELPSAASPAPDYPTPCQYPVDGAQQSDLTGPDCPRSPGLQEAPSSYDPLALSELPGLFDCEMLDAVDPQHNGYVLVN
# [9] = target: Serine/threonine-protein kinase SIK2 (Homo sapiens) (UniProt Q9H0K1); conditions: at 1 µM
# [10] = target: T2, Serine/threonine-protein kinase TBK1 (Homo sapiens) (UniProt Q9UHD2); conditions: at 0.1 µM
# T2 sequence (whole entry): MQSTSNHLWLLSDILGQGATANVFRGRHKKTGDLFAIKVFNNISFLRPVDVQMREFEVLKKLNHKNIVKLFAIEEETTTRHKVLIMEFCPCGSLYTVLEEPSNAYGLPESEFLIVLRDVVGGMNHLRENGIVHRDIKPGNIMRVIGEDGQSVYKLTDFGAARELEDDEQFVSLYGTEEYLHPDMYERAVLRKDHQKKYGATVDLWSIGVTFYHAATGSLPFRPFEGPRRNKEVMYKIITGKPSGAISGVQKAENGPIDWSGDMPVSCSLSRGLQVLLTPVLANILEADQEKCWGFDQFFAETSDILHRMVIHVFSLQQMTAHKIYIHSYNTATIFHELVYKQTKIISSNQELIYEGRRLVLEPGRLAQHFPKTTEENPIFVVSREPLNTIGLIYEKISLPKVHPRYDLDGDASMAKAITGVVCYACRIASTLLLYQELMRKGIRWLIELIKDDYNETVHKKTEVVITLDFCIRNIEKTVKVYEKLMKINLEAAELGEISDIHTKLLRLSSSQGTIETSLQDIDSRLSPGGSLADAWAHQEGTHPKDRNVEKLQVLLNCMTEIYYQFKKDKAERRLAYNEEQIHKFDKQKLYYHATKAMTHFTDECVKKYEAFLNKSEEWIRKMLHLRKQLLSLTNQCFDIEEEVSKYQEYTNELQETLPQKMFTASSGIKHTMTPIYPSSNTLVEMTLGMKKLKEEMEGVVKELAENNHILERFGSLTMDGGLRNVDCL
# [11] = target: T2, Serine/threonine-protein kinase TBK1 (Homo sapiens); conditions: at 1 µM
# [12] = target: T3, Testis-specific serine/threonine-protein kinase 1 (Homo sapiens) (UniProt Q9BXA7); conditions: at 0.1 µM
# T3 sequence (whole entry): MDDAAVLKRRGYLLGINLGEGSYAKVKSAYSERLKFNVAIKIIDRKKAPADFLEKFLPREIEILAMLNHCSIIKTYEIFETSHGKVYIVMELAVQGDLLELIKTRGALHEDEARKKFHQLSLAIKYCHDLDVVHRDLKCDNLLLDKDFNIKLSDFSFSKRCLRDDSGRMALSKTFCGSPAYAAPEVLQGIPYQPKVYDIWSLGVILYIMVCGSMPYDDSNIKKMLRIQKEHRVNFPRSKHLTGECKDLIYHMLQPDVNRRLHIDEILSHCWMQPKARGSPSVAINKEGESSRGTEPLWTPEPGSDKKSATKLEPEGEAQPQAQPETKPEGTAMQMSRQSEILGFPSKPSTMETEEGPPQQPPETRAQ
# [13] = target: T3, Testis-specific serine/threonine-protein kinase 1 (Homo sapiens); conditions: at 1 µM
# [14] = target: T4, Testis-specific serine/threonine-protein kinase 2 (Homo sapiens) (UniProt Q96PF2); conditions: at 0.1 µM
# T4 sequence (whole entry): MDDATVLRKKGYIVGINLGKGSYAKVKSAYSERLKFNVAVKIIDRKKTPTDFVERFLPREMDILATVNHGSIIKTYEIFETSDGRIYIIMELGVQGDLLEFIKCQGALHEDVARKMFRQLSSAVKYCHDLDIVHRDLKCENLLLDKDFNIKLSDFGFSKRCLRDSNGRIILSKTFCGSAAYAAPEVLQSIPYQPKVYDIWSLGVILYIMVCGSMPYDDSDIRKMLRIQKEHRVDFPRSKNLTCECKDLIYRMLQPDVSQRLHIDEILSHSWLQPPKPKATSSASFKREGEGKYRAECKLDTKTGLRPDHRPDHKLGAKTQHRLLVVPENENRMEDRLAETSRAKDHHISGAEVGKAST
# [15] = target: T4, Testis-specific serine/threonine-protein kinase 2 (Homo sapiens); conditions: at 1 µM
# [16] = target: Casein kinase I isoform alpha (Homo sapiens) (UniProt P48729); conditions: at 0.1 µM
# Chain of Casein kinase I isoform alpha (Homo sapiens) (P48729 2-337 limits assumed): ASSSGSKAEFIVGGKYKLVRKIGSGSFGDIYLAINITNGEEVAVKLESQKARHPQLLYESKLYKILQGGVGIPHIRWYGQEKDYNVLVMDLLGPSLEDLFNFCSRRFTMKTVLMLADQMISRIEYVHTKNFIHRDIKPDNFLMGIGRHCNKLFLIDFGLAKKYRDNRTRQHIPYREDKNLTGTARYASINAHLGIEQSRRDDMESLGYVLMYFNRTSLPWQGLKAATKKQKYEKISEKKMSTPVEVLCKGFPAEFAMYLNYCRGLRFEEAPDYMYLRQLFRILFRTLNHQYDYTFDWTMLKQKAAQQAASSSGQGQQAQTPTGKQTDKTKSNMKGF
# [17] = target: Casein kinase I isoform alpha (Homo sapiens) (UniProt P48729); conditions: at 1 µM
# [18] = target: Casein kinase I isoform gamma-1 (Homo sapiens) (UniProt Q9HCP0); conditions: at 0.1 µM
# Chain of Casein kinase I isoform gamma-1 (Homo sapiens) (Q9HCP0 whole entry, looked up, canonical isoform): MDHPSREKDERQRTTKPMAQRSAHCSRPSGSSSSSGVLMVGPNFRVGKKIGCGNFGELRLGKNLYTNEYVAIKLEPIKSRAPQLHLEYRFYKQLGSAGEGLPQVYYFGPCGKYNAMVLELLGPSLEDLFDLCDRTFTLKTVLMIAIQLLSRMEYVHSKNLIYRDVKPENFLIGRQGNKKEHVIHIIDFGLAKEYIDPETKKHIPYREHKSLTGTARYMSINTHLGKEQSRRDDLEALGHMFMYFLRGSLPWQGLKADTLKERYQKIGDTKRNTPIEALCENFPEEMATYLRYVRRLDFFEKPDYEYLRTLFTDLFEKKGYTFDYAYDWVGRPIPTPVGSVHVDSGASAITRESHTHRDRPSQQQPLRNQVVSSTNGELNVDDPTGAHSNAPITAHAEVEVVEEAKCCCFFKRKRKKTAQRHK
# [19] = target: Casein kinase I isoform gamma-1 (Homo sapiens) (UniProt Q9HCP0); conditions: at 1 µM
# [20] = target: Casein kinase I isoform gamma-2 (Homo sapiens) (UniProt P78368); conditions: at 0.1 µM;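 further: values are mean inhibition figures reported as part of the GSK PKIS dataset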
# Chain of Casein kinase I isoform gamma-2 (Homo sapiens) (P78368 whole entry, looked up, canonical isoform): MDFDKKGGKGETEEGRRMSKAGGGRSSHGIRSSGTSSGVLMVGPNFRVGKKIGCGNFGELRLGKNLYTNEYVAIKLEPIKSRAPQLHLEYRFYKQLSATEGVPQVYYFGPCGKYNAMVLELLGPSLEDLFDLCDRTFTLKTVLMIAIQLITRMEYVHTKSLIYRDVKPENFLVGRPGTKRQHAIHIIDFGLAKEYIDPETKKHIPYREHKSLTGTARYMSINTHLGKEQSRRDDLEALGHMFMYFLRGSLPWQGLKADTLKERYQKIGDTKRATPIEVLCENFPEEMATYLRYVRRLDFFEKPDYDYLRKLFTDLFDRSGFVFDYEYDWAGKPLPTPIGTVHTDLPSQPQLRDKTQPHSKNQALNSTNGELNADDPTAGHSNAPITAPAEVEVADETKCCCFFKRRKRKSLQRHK
# Chain of Serine/threonine-protein kinase pim-2 (Homo sapiens) (Q9P1W9 whole entry, looked up): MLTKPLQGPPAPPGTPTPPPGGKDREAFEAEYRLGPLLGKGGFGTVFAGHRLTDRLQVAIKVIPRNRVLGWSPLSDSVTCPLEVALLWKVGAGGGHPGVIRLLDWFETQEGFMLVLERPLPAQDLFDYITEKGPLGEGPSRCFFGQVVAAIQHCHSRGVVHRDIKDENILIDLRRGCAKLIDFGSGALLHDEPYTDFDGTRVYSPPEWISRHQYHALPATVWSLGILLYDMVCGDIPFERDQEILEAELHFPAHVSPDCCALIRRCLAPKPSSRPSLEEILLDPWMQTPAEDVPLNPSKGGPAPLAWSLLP
SMILES,inhibition [1],inhibition [2],inhibition [3],inhibition [4],inhibition [5],inhibition [6],inhibition [7],inhibition [8],inhibition [9],inhibition [10],inhibition [11],inhibition [12],inhibition [13],inhibition [14],inhibition [15],inhibition [16],inhibition [17],inhibition [18],inhibition [19],inhibition [20]
Fc1ccc(-c2ncn(C3CCNCC3)c2-c2ccnc(Oc3ccc(Oc4ccccc4)cc3)n2)cc1,-0.39%,-1.06%,0.02%,1.12%,1.72%,7.97%,12.8%,6.45%,10.1%,2.66%,2.57%,4.18%,4.2%,0.94%,2.4%,10.7%,49.6%,6.35%,20.6%,5.54%
C#Cc1cccc(Nc2ncnc3ccc(OCCCCNCCS(C)(=O)=O)cc23)c1,-1.09%,6.18%,36.2%,2.33%,2.73%,8.26%,38.7%,5.71%,27.5%,1.72%,8.32%,6.03%,6.34%,2.32%,2.71%,2.51%,7.93%,0.79%,1.77%,0.57%
CCN(CC)Cc1ccc(Nc2nccc(-c3cnn4ncccc34)n2)cc1,-0.59%,6.38%,37.2%,1.44%,2.13%,2.61%,24.1%,10.8%,47.2%,5.04%,12.3%,5.5%,26.5%,0.81%,2.16%,15.2%,54.3%,2.36%,6.01%,1.79%
CN(c1ccc(NC(=O)Nc2c(Cl)cccc2Cl)cc1)c1ccnc(Nc2cccc(CS(C)(=O)=O)c2)n1,0.1%,1.1%,3.85%,1.58%,1.46%,5.71%,13.3%,9.6%,10.2%,3.74%,8.89%,1.9%,3.33%,0.55%,1.93%,1.15%,1.15%,0.39%,1.32%,1.06%
Clc1ccc(CNc2nccc(-c3cnn4ncccc34)n2)cc1,2.14%,1.78%,6.13%,0.35%,0.03%,0.93%,1.65%,4.14%,0.45%,0.1%,2.91%,0.5%,-0.65%,0.23%,-1.43%,2.75%,16.9%,0.12%,7.72%,1.44%
COc1ccc(C2=C(N3CCc4ccccc43)C(=O)NC2=O)cc1,0.67%,-0.2%,0.86%,1.93%,2.12%,8.63%,8.47%,6.36%,11.3%,0.88%,7.18%,4.87%,6.13%,3.64%,3.35%,3.74%,8.77%,3.77%,4.09%,3.12%
